PubChem BioAssay (EPA / NIEHS)
Active and inactive are the calls of the source. Rule for the calls: active = hit-call score of the fitted dose curve at least 0.9, where 1 is the maximum; inactive = score below 0.9.

Assay: APR_HepG2_CellCycleArrest_1hr: Apredica 1-hour HepG2 Assay for Cell Cycle Arrest (AID 2282666)
Details: high-content imaging, actives raise or lower the signal
Experimental: APR_HepG2_1hr is a cell-based, multiplexed-readout assay that uses HepG2, a human liver cell line, with measurements taken at 1 hour after chemical dosing in a 384-well plate.APR_HepG2_CellCycleArrest_1hr is one of 10 assay component(s) measured or calculated from the APR_HepG2_1hr assay. It is designed to make measurements of cell phenotype, a form of morphology reporter, as detected with fluorescence intensity signals by HCS Fluorescent Imaging technology.Data from the assay component APR_HepG2_CellCycleArrest_1hr was analyzed into 1 assay endpoint. This assay endpoint, APR_HepG2_CellCycleArrest_1hr, was analyzed with bidirectional fitting relative to DMSO as the negative control and baseline of activity. Using a type of morphology reporter, measures of all nuclear dna for gain or loss-of-signal activity can be used to understand the signaling at the pathway-level as they relate to the gene . Furthermore, this assay endpoint can be referred to as a primary readout, because this assay has produced multiple assay endpoints where this one serves a signaling function. To generalize the intended target to other relatable targets, this assay endpoint is annotated to the cell cycle intended target family, where the subfamily is arrest.
Cells were treated with dimethyl sulfoxide (DMSO) as a solvent control at a final concentration of 0.5% v/v or with compounds in DMSO with a resulting final DMSO concentration of 0.5% v/v. Compound treatment was done at concentrations of 0.39, 0.78, 1.56, 3.12, 6.24, 12.5, 25, 50, 100, and 200 uM in duplicate on each plate. Cells were treated with compounds for 1, 24, or 72 hr. Carbonyl […] m-chloro-phenylhydrazone (CCCP) and taxol were used as positive controls for mitochondrial function and cytoskeletal stability, respectively; DMSO served as the negative control for this experiment. Cells were fixed by the direct addition of 50 uL formaldehyde in Hank's Balanced Salt Solution (HBSS) to a final concentration of 3.7%. After incubation in the fixation medium for 30 min at room temperature (293-298 K), cells were rinsed twice with HBSS and treated with cell permeabilization buffer (16 uL of 0.5% Triton X-100) for 10 min at room temperature (293-298 K) before labeling. For mitochondrial membrane potential and mitochondrial measurements, pre-fixed cells were incubated with 50 uL of MitoTracker Red CMXRos (Invitrogen) at a concentration of 250 nM for 30 min before fixation. In the remaining cases, post-fixed cells were labeled by incubation with a multiplexed mixture of primary antibodies in HBSS for 60 min at room temperature (293-298 K) to detect immunoreactivity of c-Jun (1:500), phospho-histone H3 (1:100), phospho-histone H2A.x (1:200), p53 (1:400), alpha-tubulin (1:200) and Hoechst 33342 (2 ug/mL). Cells were labeled for multiplexed imaging on two separate plates: a) Hoechst 33342, MitoTracker Red, phospho-histone H3, and alpha-tubulin, and b) Hoechst 33342, phospho-histone H2A.x, and c-Jun. A final rinse with HBSS (50 uL) was performed before analysis. The primary and secondary antibodies for the proteins were phospho-histone H3 (rabbit anti-phospho-histone H3 and FITC-donkey anti-rabbit IgG), phospho-histone H2A.x (mouse anti-phospho-histone H2A.x and FITC-donkey anti-mouse IgG), c-Jun (rabbit anti-phospho-c-Jun and Cy3-donkey anti-rabbit IgG), p53 (sheep anti-p53 and Cy5-donkey anti-sheep IgG), alpha-tubulin (mouse anti-alpha-tubulin and Cy5-donkey anti-mouse IgG). These antibodies are available as the CellCiphr HepG2 assay kit (Millipore).Digital images of each well were captured using a Cellomics ArrayScan VTI (Thermo Scientific Cellomics) (0.8 NA objective, 0.63x optical coupler, and XF-93 filter set) at 20x magnification. The images were acquired using the autofocus feature of the ArrayScan instrument, which entails the following steps. First, the camera focuses on channel 1 (Hoechst 33342), where nuclei are identified. Second, a Z offset of 1 um is used for capturing mitochondria (MitoTracker Red). […]

Row | Compound | outcome
1 | OB(O)O | inactive
2 | CCOC(=O)C(C)Oc1ccc(Oc2nc3ccc(Cl)cc3o2)cc1 (stereo not given) | inactive
3 | CCNc1nc(N)nc(Cl)n1 | inactive
4 | S=C(S)NCCNC(=S)S.[Mn+2].[S-]C([S-])=NCCN=C([S-])[S-].[Zn+2] | inactive
5 | c1ccc(Nc2ccccc2)cc1 | inactive
6 | CSC(=O)c1cccc2nnsc12 | inactive
7 | CCCCC(CC)CN1C(=O)C2C3C=CC(C3)C2C1=O (stereo not given) | inactive
8 | CCN(CC)C(=O)c1cccc(C)c1 | inactive
9 | COCCO | inactive
10 | CCCCC(CC)COC(=O)c1ccccc1C(=O)O (stereo not given) | inactive
11 | S=C([S-])NCCNC(=S)[S-].[Mn+2] | inactive
12 | CCCN(CCC)c1c([N+](=O)[O-])cc(C(F)(F)F)c(N)c1[N+](=O)[O-] | inactive
13 | CCCCCOC(=O)COc1cc(N2C(=O)C3=C(CCCC3)C2=O)c(F)cc1Cl | inactive
14 | COC(=O)CSc1cc(N=c2sc(=O)n3n2CCCC3)c(F)cc1Cl | inactive
15 | COC(=O)c1ccc(I)cc1S(=O)(=O)NC(=O)Nc1nc(C)nc(OC)n1 | inactive
16 | N#CSCSc1nc2ccccc2s1 | inactive
17 | COC(=O)c1ccccc1S(=O)(=O)NC(=O)Nc1nc(OC(F)F)cc(OC(F)F)n1 | inactive
18 | COc1c(Cl)ccc(Cl)c1C(=O)O | inactive
19 | COC(=O)c1ccc(CNS(C)(=O)=O)cc1S(=O)(=O)NC(=O)Nc1nc(OC)cc(OC)n1 | inactive
20 | Cc1nn(C)c(Oc2ccccc2)c1C=NOCc1ccc(C(=O)OC(C)(C)C)cc1 | inactive

Row | Compound | outcome
21 | CCCCOCCOCCOCc1cc2c(cc1CCC)OCO2 | inactive
22 | C=CCOC(Cn1ccnc1)c1ccc(Cl)cc1Cl (stereo not given) | inactive
23 | CC(C)(C)[C@@H](O)[C@@H](Cc1ccc(Cl)cc1)n1cncn1 | inactive
24 | COC(=O)c1ccccc1C(=O)O | inactive
25 | CCOC(=O)C(C)Oc1ccc(Oc2cnc3cc(Cl)ccc3n2)cc1 (stereo not given) | inactive
26 | CN(C)C(=O)Nc1ccc(Cl)c(Cl)c1 | inactive
27 | CC(C)(c1ccc(O)cc1)c1ccc(O)cc1 | inactive
28 | CCOC(=O)COc1cc(-n2ncc(C(F)(F)F)c(C)c2=O)c(F)cc1Cl | inactive
29 | CCCOC(=O)NCCCN(C)C | inactive
30 | O=C(Nc1ccc([N+](=O)[O-])cc1Cl)c1cc(Cl)ccc1O | inactive
31 | O=C(O)C1(C(=O)Nc2ccc(Cl)cc2Cl)CC1 | inactive
32 | CCOC(=O)NCCOc1ccc(Oc2ccccc2)cc1 | inactive
33 | Oc1ccc(C(c2ccc(O)cc2)C(Cl)(Cl)Cl)cc1 | inactive
34 | CCC(C)OC(=O)N1CCCCC1CCO (stereo not given) | inactive
35 | CCC(O)=C1C(=O)CC(C(=O)O)CC1=O (stereo not given) | inactive
36 | CCCN(CCC)C(=O)SCC | inactive
37 | COC(=O)c1c(Cl)nn(C)c1S(=O)(=O)NC(=O)Nc1nc(OC)cc(OC)n1 | inactive
38 | CCSC(=O)N(CC(C)C)CC(C)C | inactive
39 | COC(=O)c1cccc(C)c1S(=O)(=O)NC(=O)Nc1nc(OCC(F)(F)F)nc(N(C)C)n1 | inactive
40 | CCCCOC(=O)C(C)Oc1ccc(Oc2ccc(C(F)(F)F)cn2)cc1 (stereo not given) | inactive
